Screens deposited in PubChem BioAssay by National Center for Advancing Translational Sciences (NCATS).
Rows were chosen to be rich in hits. Some 18% of all compounds tested hit in one or more screens of this group.
DT40 TDP1 CPT: growth inhibition of DT40 Tdp1-/-;hTDP1 cells with camptothecin (screen for TDP1 inhibitors). chicken DT40 Tdp1-/-;hTDP1 cells + 20 nM CPT, ATP luminescence, 48 h. actives 12% (n = 420,000). Potency, µM (series often up to 46.2 µM), for the others: at the highest dose activity change, negative = growth inhibition, usual class: inhibitors; also: potency is read from the fitted curve at half-maximal effect; % is scaled to controls: 0 for no effect and ±100 for the full control effect; nearly all actives have a fitted effect of over 55% in size
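Chicken DT40 Tdp1-/- cells stably complemented with human TDP1 were seeded at 400 cells/well in medium containing 20 nM camptothecin, exposed to pin-transferred compounds, and grown at 37 °C for at least 48 hr. Viability was read as ATP luminescence.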
IL-1B inflam inh: blocks inflammasome-driven IL-1 beta release; THP-1 LPS/ATP IL-1B secretion, AlphaLISA, 16 h; active compounds read low; activity change, % at 57.5 µM; actives 4.7% (n = 360,000); in the data active = activity change below about -50%; inconclusive = mostly about -30% to -49%; also: % is scaled to controls: 0 for no effect and ±100 for the full control effect
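Secreted IL-1B measured by AlphaLISA bead assay after 16 h compound exposure of THP-1 cells; compounds (final up to 57.5 uM) added 1 h before LPS (250 ng/mL) and ATP (1.25 mM) stimulation; lower signal means less secretion.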
TDP1 inh: TDP1 (human) enzyme inhibition; Q9NUW8; Potency, µM (highest dose often 130 µM), without a hit: at the top dose activity change, negative = inhibition, actives largely listed as inhibitors; recombinant TDP1, AlphaScreen DNA substrate cleavage; AID 485290; actives 0.28% (n = 350,000); also: potency is read from the fitted curve at half-maximal effect; % is scaled to controls: 0 for no effect and ±100 for the full control effect; nearly all actives have a fitted effect of over 40% in size
Target sequence (Q9NUW8 whole entry, looked up): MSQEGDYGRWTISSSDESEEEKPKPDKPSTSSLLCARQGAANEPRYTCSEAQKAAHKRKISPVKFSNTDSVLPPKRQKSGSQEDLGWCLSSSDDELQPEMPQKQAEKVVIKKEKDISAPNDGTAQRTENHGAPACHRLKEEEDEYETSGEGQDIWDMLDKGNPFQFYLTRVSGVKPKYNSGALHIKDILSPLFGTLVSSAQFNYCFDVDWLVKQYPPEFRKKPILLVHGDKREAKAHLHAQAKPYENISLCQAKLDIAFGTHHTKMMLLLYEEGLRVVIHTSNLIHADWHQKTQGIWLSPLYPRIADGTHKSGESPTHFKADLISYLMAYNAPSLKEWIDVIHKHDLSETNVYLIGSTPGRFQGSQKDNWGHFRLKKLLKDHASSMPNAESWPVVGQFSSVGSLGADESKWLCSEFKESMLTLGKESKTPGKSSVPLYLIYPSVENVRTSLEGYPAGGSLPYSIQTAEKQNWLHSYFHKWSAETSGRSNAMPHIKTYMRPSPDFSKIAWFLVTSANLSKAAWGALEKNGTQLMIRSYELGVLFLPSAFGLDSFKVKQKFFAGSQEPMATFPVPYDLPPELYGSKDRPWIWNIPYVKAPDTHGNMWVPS
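Steps: enzyme plus compound, 15 min RT; add biotin/phosphotyrosine-FITC oligonucleotide (15 nM final), react 5 min; add donor/acceptor beads (10 ug/ml final), 10 min; read AlphaScreen. Tdp1 at 1 nM final.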
TGFb SMAD3 inh: blocks TGF-b signaling | HepG2 CAGA-GFP TGF-b/SMAD3 reporter, GFP fluorescence, 18 h; TGF-beta stimulated, 500 pg/mL final | Potency, µM (titrated, usually from 46.1 µM), for the others: at the top dose activity, negative = inhibition, usual class: inhibitors | actives 1.2% (n = 410,000); also: potency is read from the fitted curve at half-maximal effect; % is scaled to controls: 0 for no effect and ±100 for the full control effect; nearly all actives have a fitted effect of over 65% in size
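Cell-based qHTS in HEPG2 carrying a CAGA-GFP Smad reporter; compounds added before 500 pg/mL final TGF-beta, 18 h incubation at 37 degrees C, GFP fluorescence quantified per cell by imaging cytometry.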
DT40 TDP1 no CPT: qHTS for Inhibitors of human tyrosyl-DNA phosphodiesterase 1 (TDP1): qHTS in cells in absence of CPT; DT40 Tdp1-/- hTDP1 cells, no CPT, ATP luminescence, 48 h; Potency, µM (titrated, usually from 46.2 µM), for the others: at the highest dose activity change, negative = growth inhibition, hits mostly inhibitors; actives 15% (n = 420,000); AID 686978, 2013; also: potency is read from the fitted curve at half-maximal effect; % is scaled to controls: 0 for no effect and ±100 for the full control effect; nearly all actives have a fitted effect of over 55% in size
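A cellular qHTS used chicken DT40 cells lacking endogenous Tdp1 but carrying stably transfected human TDP1. Compounds were applied without camptothecin, and cell growth kinetics were judged by ATP-dependent luminescence after ≥48 hr.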
HepG2 tox: counter-screen for TGF-b inhibitors: cytotoxicity in HepG2 cells. actives 0.76% (n = 410,000). HepG2 CAGA-GFP viability, ATP luminescence, 18 h. Potency, µM (series often up to 46.1 µM), for the others: top-dose activity change, negative = cytotoxicity, most hits filed as cytotoxic; also: potency is read from the fitted curve at half-maximal effect
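HepG2 CAGA-GFP cells (1000/well, DMEM with 1% FBS) received compound, then TGF-beta at 500 pg/mL final, and were incubated 18 hours at 37 degrees C. Viability was read by CellTiter-Glo luminescence. Media-only wells were set as complete cell-killing and DMSO as no toxicity.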
* hit, by the source's call; ? = inconclusive; / = no result given; ! = not active in a repeat; [ ] = another dose, or the depositor's remark. Unless noted, calls follow the shape of the dose curve; as a rule, active = well fitted curve in the direction sought with a large enough effect; inconclusive = small, poorly fitted or top-dose-only effect, or another doubt; inactive = no such curve, though single readings can be large; an effect the other way counts as inactive or inconclusive.

SMILES | DT40 TDP1 CPT | IL-1B inflam inh | TDP1 inh | TGFb SMAD3 inh | DT40 TDP1 no CPT | HepG2 tox
CC(C)c1ccc(NS(=O)(=O)c2ccc3c(c2)NC(=O)CO3)cc1 | ? | 25 | 0% | ? | ? | -52%
O=C(c1ccncc1)N1CCC2(CC1)CN(c1ccccc1)C2 | 16µM* | / | / | / | ? | /
CN1CCN(C2=C(Cl)C(=O)C(c3cnc(N4CCCCC4)s3)=C(Cl)C2=O)CC1 | 2.1µM* | 0 | 6% | ? | 1.6µM* | -32%
O=S(=O)(c1ccccc1C(F)(F)F)N1CCN(c2nc(-c3ccccc3)nc3ccccc23)CC1 | ? | / | 0% | -6% | 13µM* | -2%
COCCNC(=S)N/N=C(\C)c1cccc(C(F)(F)F)c1 | ? | -9 | 2% | -9% | 21µM* | -17%
O=C(COC(=O)COc1cccc(C(F)(F)F)c1)Nc1ccc(N2CCOCC2)cc1 | -8% | 10 | 1% | 0% | -14% | 2%
C=CCN1C(=O)/C(=C/c2ccc(OC(C)=O)c(OCC)c2[N+](=O)[O-])SC1=S | ? | -76* | -1% | 7.1µM* | ? | -54%
Nc1ccc(CCn2ccnc2)cc1 | 9% | 28 | / | 0% | 31% | 0%
Cc1nnc(NC(=O)C2CSC3(C)CCC(=O)N23)s1 (configuration not stated) | -17% | 4 | 0% | 7% | -3% | 8%
O=C(Oc1c(-c2ccccc2)c(=O)n2c3c(cccc13)CC2)c1ccc(Cl)cc1 | -23% | 15 | 4% | -3% | 21µM* | -27%
Cc1ccc(C(=O)Nc2nc(COc3ccccc3)cs2)s1 | ? | -87* | -1% | -13% | ? | -38%
Cn1cccc1/C=N/NC(=O)CNc1ccc2ccccc2c1 | 12% | / | 10% | 19% | -17% | 29%
CC(C)Cc1ccc(S(=O)(=O)N2CCN(Cc3noc(CCC(=O)N4CCCCC4)n3)CC2)cc1 | ? | / | 3% | 11µM* | 21µM* | -26%
Cc1ccc(SCc2ccc(C(=O)N3CCCC3)cc2)cc1 | 5% | -3 | -3% | -35% | ? | -23%
C=C(CN(C)C)C(=O)c1ccc(OC2OC(COC(C)=O)C(OC(C)=O)C(OC(C)=O)C2OC(C)=O)cc1 (configuration not stated) | 0.46µM* | -101* | / | ? | 0.58µM* | -94%
COc1cccc(/C=C/c2nc(C#N)c(NC3CCCCC3)o2)c1 | ? | / | 0% | -6% | 4.1µM* | -31%
C[C@H]1CN=C(N(C)C)N1CCc1cccc(F)c1 | 3% | 20 | -6% | 4% | -7% | -8%
O=C(Cc1c(Cl)cccc1Cl)OCC(=O)N1CCOCC1 | 6% | 10 | 0% | 7% | 4% | 15%
COc1ccccc1-c1noc(-c2ccc(N3CCC(C)CC3)c([N+](=O)[O-])c2)n1 | ? | / | 9% | ? | 13µM* | -12%
COc1ccc(CCCc2nnc(SCC(=O)Nc3ccc(C)cc3C)o2)cc1 | -29% | / | / | -19% | ? | -5%
COc1ccc(OC)c(/C=C/c2ccc3ccccc3[n+]2C)c1 | 2µM* | / | / | -20% | 2µM* | -17%
COc1cccc(C(=O)N(CN2CCCC2=O)c2ccccc2OC)c1 | -19% | 14 | 6% | -9% | -15% | -5%
Nc1c(C(=O)Nc2ccc3c(c2)OCCO3)nnn1Cc1ccc(Cl)cc1 | -17% | 4 | 3% | 0% | -22% | -31%
C=CCC[C@H](Cc1ccc(F)cc1)C(=O)OC[C@@H](Cc1c[nH]c2ccccc12)NC(=O)[C@@H](CC=C)CC(=O)N[C@@H](CO)Cc1ccccc1 | ? | -30 | 1% | 10µM* | 23µM* | -56%
NC(=O)COC(=O)CNC(=O)c1cc(Cl)cc([N+](=O)[O-])c1 | 22% | 12 | 6% | -3% | 18% | -11%
SMILES | DT40 TDP1 CPT | IL-1B inflam inh | TDP1 inh | TGFb SMAD3 inh | DT40 TDP1 no CPT | HepG2 tox
Clc1ccc(/C(Cc2nc3ccccc3[nH]2)=N\Nc2ccccc2)cc1 | ? | -84* | / | ? | ? | -28%
ICCc1ccccc1 | / | / | -4% | / | / | /
COC1(OC)C=CC(=O)C=C1NC(=O)c1ccccc1OC(C)=O | / | / | / | 11µM* | / | -4%
O=C(CSc1nc2ccccc2s1)N1c2ccccc2Sc2ccc(C(F)(F)F)cc21 | ? | 29 | 3% | -6% | 15µM* | -10%
COc1cccc(C(=O)NNC2=C(C(=O)C(F)(F)F)CCC2)c1 | 2.1µM* | 122 | 10% | ? | 1.5µM* | 4µM*
CCCOc1ccc(C(=O)NCC(c2ccc(OC)cc2)N2CCCCC2)cc1 (configuration not stated) | ? | / | 2% | 10% | ? | -21%
CCOc1cccc(C(=O)N2CCCCC2c2cccnc2)c1 (configuration not stated) | -10% | 20 | 6% | -7% | -12% | -6%
COCc1c(C(=O)NCC2COc3ccccc3O2)oc2ccccc12 (configuration not stated) | ? | 25 | -10% | -9% | -48% | -11%
CN(CCc1ccccc1)C(=O)c1ccc(NC(=O)Cc2cccc(NC(=O)C3CCN(C(=O)CCc4ccccc4)CC3)c2)cc1 | ? | 20 | / | ? | ? | -7%
Cc1ccc2c(CN3CCN(Cc4ccccc4Cl)CC3)cc(=O)oc2c1 | 16µM* | / | 2% | 7% | 23µM* | -5%
Cc1ccsc1CN(C)CC(=O)Nc1cccc(S(=O)(=O)N(C)c2ccccc2)c1 | ? | -13 | -3% | -14% | ? | 1%
CCOC(=O)CC1COCCN1C(=O)c1cc(COc2ccc(F)cc2Cl)on1 (configuration not stated) | ? | ? | 0% | 10% | ? | 7%
